Laboratory results from PubChem BioAssay AID793 (The Scripps Research Institute Molecular Screening Center, 2007).
Hit rate of the full screen: of about 140,000 compounds, about 1,400 (1%) were called active. The entries come from a sample that favours actives as a whole. A number with no mark means an inactive call. Rule as the data show it: active = inhibition above about 17%; inactive = the rest.

molecular target: Neuropeptide Y receptor type 2 (Homo sapiens) (UniProt P49146); test: NPY-Y2 receptor antagonists, primary screen, cell-based (AID 793); conditions: NPY-Y2 expressing cells, antagonist mode; at 2.7 µM; active compounds read high;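 also: 0% = vehicle with agonist challenge and 100% = reference antagonist with challenge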
Sequence (P49146 whole entry, looked up): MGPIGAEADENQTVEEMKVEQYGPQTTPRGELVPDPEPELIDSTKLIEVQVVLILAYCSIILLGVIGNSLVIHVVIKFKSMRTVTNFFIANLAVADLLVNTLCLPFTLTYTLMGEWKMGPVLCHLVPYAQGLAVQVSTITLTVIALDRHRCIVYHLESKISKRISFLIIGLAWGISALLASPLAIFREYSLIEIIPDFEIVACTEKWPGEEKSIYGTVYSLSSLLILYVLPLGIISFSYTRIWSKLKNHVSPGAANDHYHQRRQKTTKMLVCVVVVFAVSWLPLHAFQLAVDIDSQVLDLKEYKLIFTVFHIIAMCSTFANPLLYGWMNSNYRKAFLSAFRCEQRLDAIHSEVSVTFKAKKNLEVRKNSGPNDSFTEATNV

SMILES | inhibition
O=S(=O)(Cc1cc(Sc2ccccc2)nc(-c2ccccc2)n1)c1ccccc1 | 32.1% (active)
CCCCOc1ccc(C(=O)NN2CCN(C)CC2)cc1 | 0.95%
O=C(Nc1c2c(nn1-c1ccc(F)cc1)CS(=O)C2)C12CC3CC(CC(C3)C1)C2 (stereo not drawn) | 2.38%
COc1ccc(OC)c2c(N)c(C#N)c(C(F)(F)C(F)(F)F)nc12 | -1.33%
OC(COc1ccc2ccccc2c1)CN1CCOCC1 (stereo not drawn) | 1.96%
CN(C)Cc1ccc(F)cc1Sc1cc(Cl)ccc1Cl | 20.2% (active)
C=CCNCCCCOc1ccccc1 | 28.3% (active)
CCOc1ccc(S(=O)(=O)N/N=C(\C)c2ccc(Cl)c(Cl)c2Cl)cc1 | 17.4% (active)
C(=C\c1ccccc1)/CSc1nnc(-c2cccnc2)n1Cc1ccco1 | 7.64%
Cc1ccc(S(=O)(=O)NCCSc2ccccc2)cc1[N+](=O)[O-] | 13.3%
Cc1ccc(CCC(=O)Nc2ncc(Cc3cc(Cl)ccc3Cl)s2)o1 | 24.4% (active)
Cc1nccn1CC(=O)N/N=C/c1ccc(O)c(O)c1 | 0.1%
C=CCOC(=O)C1=C(C)OC(N)=C(C#N)C1c1ccc(F)cc1 (stereo not drawn) | 7.81%
CN(C)CCCO/N=C(\c1ccccc1)c1ccncc1 | 0.64%
Nc1nnc(SCC(=O)Nc2ccc3nc(SCC(=O)Nc4ccccc4)sc3c2)s1 | 4.56%
O=C(CC1CCCCC1)Nc1c2c(nn1-c1ccc(F)cc1)CS(=O)(=O)C2 | 21.6% (active)
O=C(NCCOc1ccccc1)c1ccccc1 | 0.21%
CCC1=NN(C(=O)Cc2ccc([N+](=O)[O-])cc2)C(O)(c2ccc(Br)cc2)C1 (stereo not drawn) | 4%
COC(=O)c1ccc(CSc2nncn2C)cc1 | 3.48%
CCN(c1ccc(NC(=O)COC(=O)CCc2nc3ccccc3n2-c2ccccc2)cc1)C(C)C | -0.2%

SMILES | inhibition
O=C(/C=C/c1ccc(F)cc1)NC(=S)NNC(=O)c1cccnc1 | 2.46%
CCOc1cccc(SCc2noc(C(=O)NC(C)C)c2C(=O)O)c1 | 6.09%
COc1cc(Cl)c(C)cc1NC(=O)[C@@H]1CCCN1C(=O)c1cccs1 | 6.63%
CCC(=O)Nc1nc2ccccc2n1Cc1ccccc1C | 3.41%
Cc1[nH]c2ccccc2c1C(=O)COC(=O)c1c(-c2ccccc2)noc1C | -0.4%
CCCn1c(C(O)c2cc(OC)ccc2OC)nc2ccccc21 (stereo not drawn) | 4.69%
COc1ccc(C(=O)CSc2nnc(COc3ccccc3)n2Cc2ccco2)cc1 | 16.4%
COC(=O)Nc1sc2nc(C)cc(C)c2c1-n1cccc1 | 2.27%
N=c1n(Cc2ccc(Cl)cc2)c2ccccc2n1CC(O)c1ccco1 (stereo not drawn) | 18.4% (active)
N#CCOc1ccc(C2=NO[C@@H]3[C@@H]4C[C@@H]([C@H]5C(=O)N(c6ccc7c(c6)OCO7)C(=O)[C@@H]45)[C@H]23)cc1 | 3.09%
CCCCNC(=O)c1onc(CSc2cccc(OC)c2)c1C(=O)O | 28% (active)
OCCCN1c2ccccc2Nc2nnc(-c3ccccc3)cc21 | 3.77%
COc1ccc(Cl)cc1-n1c(C)cc(C(=O)OCC(=O)N2CC(=O)Nc3ccccc32)c1C | -0.44%
CC1CN(S(=O)(=O)c2ccc(C(=O)Nc3sccc3C(N)=O)cc2)CC(C)O1 (stereo not drawn) | -0.61%
COC(=O)C1NN=C(C(=O)c2ccc(Br)cc2)C1c1cccc(Br)c1 (stereo not drawn) | 0.05%
C/C(=C/C(=O)N1CCN(C)CC1)C(=O)O | 1.55%
COc1ccc(-c2noc(CSc3ccc(C)cc3)n2)cc1 | 16.5%
Cc1cc(C)n(CC(O)CN(c2ccccc2)S(=O)(=O)c2ccc3ccccc3c2)n1 (stereo not drawn) | -0.03%
Cc1ccc(OCC(=O)Nn2cnc3ccccc32)cc1 | 2.86%
Brc1ccc(-c2csc(N/N=C/c3ccc4c(c3)OCO4)n2)cc1 | -1.38%

SMILES | inhibition
CCN(CC)c1ccc(C2C3CCCCC3(O)CCN2CC(=O)Nc2ccccc2)cc1 (stereo not drawn) | 5.72%
CCCCCNC(=O)Cc1ccc(OC)cc1 | 20.3% (active)
COc1ccccc1Oc1ccc(N/C=C2/CCCC2=O)cc1 | 2.93%
COc1ccc(S(=O)(=O)NC(C)C)cc1C(=O)NC1CCCCC1 | 5.96%
O=C(CC(=O)Nc1ccc(Cl)c(Cl)c1)N/N=C/c1ccc(O)cc1 | -3.17%
COC(=O)c1cc2occc2n1Cc1nc(-c2ccccc2C)oc1C | 11.1%
O=C(O)/C(=C/c1cccnc1)NC(=O)c1ccccc1 | 0.95%
CCn1cc(CNC(=O)c2cc([N+](=O)[O-])c(C)c([N+](=O)[O-])c2)cn1 | 2.2%
Cc1cc(C)cc(OCC(=O)Nc2nc3ccc([N+](=O)[O-])cc3s2)c1 | 1.9%
N#Cc1c(N)nc2c3c(sc(=N)c2c1N)NC(=O)CC3c1ccccc1Cl (stereo not drawn) | 1.65%
O=C(NCCN1CCOCC1)c1cc(Sc2cccc(Cl)c2)nc2ccccc12 | 3.17%
CCOc1ccc(NC(=O)CSc2nc3ccccc3c(=O)n2Cc2cccs2)cc1 | 1.51%
Cc1ccc(C(C(=O)NCc2ccco2)N(CC2CCCO2)C(=O)Cn2nnc3ccccc32)cc1 (stereo not drawn) | 5.64%
COCCN1C(=O)N[C@@H](c2ccccc2)C(C(=O)OC)=C1C | 1.37%
CCN(CC)S(=O)(=O)c1cccc(-c2n[nH]c(=S)n2/N=C/c2ccc(C(=O)OC)cc2)c1 | -0.07%
CCN1CCN(c2ccc([N+](=O)[O-])cc2C(=O)c2ccc(Cl)cc2)CC1 | 22.2% (active)
COc1ccc(-c2nn(-c3ccccc3)cc2C(=O)Nc2nccs2)cc1OC | 17.6% (active)
CCOc1ccc(C(O)Cn2c(=N)n(CCN3CCCCC3)c3ccccc32)cc1 (stereo not drawn) | 18.8% (active)
